Shown are actives, neighbours in structure and some others; about 12% of the full set was active somewhere.
CHX counter: affects cycloheximide protein synthesis inhibition readout, counter-screen; actives 12% (n = 300,000); cell reporter, cycloheximide protein synthesis inhibition counterscreen; max response, %; in the data active = max response mostly above about 13%, no sharp cut-off; inactive = mostly below about 14%; also: read at 38.3 µM for the half of the compounds with a filed dose
Sm TGR block: blocks Schistosoma mansoni thioredoxin glutathione reductase. purified TGR, DTNB reduction, TNB absorbance 405 nm. actives 3% (n = 360,000). Potency, µM (doses to about 114 µM), most hits filed as inhibitors. Q962Y6. AID 485364; active = well fitted inhibition curve with a large enough effect; inconclusive = small, poorly fitted or top-dose-only effect; inactive = no such curve, though single readings can be large or run the other way; also: nearly all actives have a fitted effect of over 60% in size
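Kinetic colorimetric format: TGR-catalysed, NADPH-driven DTNB reduction monitored via TNB absorbance. Enzyme dispensed at 20 nM; compound exposure 15 min at room temperature before reaction start.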
FMDV inh: blocks foot and mouth disease virus; Potency, µM (titrated, usually from 57.9 µM), actives largely listed as inhibitors; actives 1.2% (n = 410,000); AID 1159524; FMDV antiviral cell-based qHTS; calls by dose curve; tested in HEK293T cells; also: read-out not given here; nearly all actives have a fitted effect of over 45% in size
Shiga toxin inh: Shiga toxin inhibition; actives 9.2% (n = 290,000); Vero cells, Shiga toxin protein synthesis inhibition reporter; inhibition, % at 38.7 µM; in the data active = inhibition mostly above about 28%, no sharp cut-off; inactive = mostly below about 43%
Numbers stand for hits; – = inactive; ? = inconclusive; · = no result given; + = active, no number.

SMILES	CHX counter	Sm TGR block	FMDV inh	Shiga toxin inh
COc1ccc2oc(C(=O)CCC(=O)O)c(N)c2c1	–	–	–	–
Cc1ccc(CC(=O)Nc2ncc([N+](=O)[O-])s2)cc1	30	·	–	–
COc1cc(OC)c(NC(=O)c2ccc(-n3cnc4cccnc43)cc2)cc1Cl	·	–	–	·
CCn1cc2nc(SCC(=O)Nc3cc(OC)ccc3OC)n(Cc3ccc(Cl)cc3)c(=O)c2n1	·	–	–	·
Cc1cccc(OCCNc2ccc([N+](=O)[O-])cn2)c1	–	–	–	–
Nc1nnc(-c2cc3ccccc3oc2=O)s1	44	–	–	152
CCc1ncc(/C=C2\C(=O)Nc3ccccc32)[nH]1	26	–	–	–
O=S(=O)(CCN1CCCCC1)Oc1ccc(Cl)cc1Cl	–	0.447µM	–	–
Cc1oc(-c2ccccc2NC(=O)c2ccccn2)nc1CNC(=O)c1cccc(C#CC(C)(C)O)c1	·	·	–	·
O=Nc1c2cc3ccccc3[nH]c-2c2ccccc12	·	·	–	·
Cc1ccc(C)c(N2CCN(C(=O)c3c(C)oc4nc(C)nc(N5CCOCC5)c34)CC2)c1	·	–	–	·
CCCn1c(SCC(=O)c2cc(C)n(-c3ccc4c(c3)OCO4)c2C)n[nH]c1=O	–	–	?	–
O=C(Nc1ccc2ncccc2c1)c1ccccc1Cl	–	–	–	–
Cc1cccc(N2C(=O)NC(=O)/C(=C/c3ccc(-c4ccc(C(=O)O)c(Cl)c4)o3)C2=O)c1	–	?	·	–
Cc1ccc(C(=O)NCCc2csc(-c3cccnc3)n2)cc1	20.0	–	–	66.6
COc1cc(-c2nc(-c3ccccc3)c(-c3ccc(Br)cc3)[nH]2)cc(OC)c1O	·	–	–	·
O=C(NCCc1ccc(F)cc1)N1CCOCC1	18	–	–	–
Cc1nn(-c2ccccc2)c(/N=C/c2ccccc2O)c1-c1ccccc1	80	–	–	+
Cc1cccc(NC(=O)Cn2c(=O)ccc3cc(S(=O)(=O)N4CCCC4)ccc32)c1C	·	–	–	·
Cc1ccc(NC2Sc3ccccc3NC2=O)cc1 (stereo not given)	21.9	–	?	41.1
CCc1ccc(NC(=O)CSc2nc3c([nH]c4ccccc43)c(=O)n2C)cc1	·	–	–	·
O=C(Cc1ccccc1)N/N=C/c1ccccc1OCc1ccc(Cl)cc1	–	–	–	–
CC(=O)Nc1ncc(Cc2cccc(Cl)c2)s1	–	–	–	–
c1ccc(CNC2=NCCS2)cc1	–	–	–	–
CCC(=O)NC(=S)Nc1cccc(C(C)=O)c1	–	–	–	–
SMILES	CHX counter	Sm TGR block	FMDV inh	Shiga toxin inh
Cc1ccc(-n2nc(CO)c(C(=O)NCCC(C)C)n2)cc1C	·	–	–	·
S=c1[nH]nc(-c2cccnc2)n1/N=C/C=C/c1ccco1	–	·	–	–
O=C1CCCC2=C1C1O[C@](c3ccsc3)(Cc3c1ccc1ccccc31)O2	15	?	·	–
CCCCOc1ccc(C(=O)CCN2CCOCC2)cc1	–	2µM	–	–
c1cnc(N2CCN(c3ncc4c(n3)CCNC4)CC2)nc1	·	–	–	·
COc1ccc(C(=O)NNC(=O)C23CC4CC(CC(C4)C2)C3)c(OC)c1	21	–	–	–
CCOC(=O)c1nc(-c2ccccc2)oc1N(C)C	17	–	–	–
O=C(Nc1cnccn1)c1ccncc1	–	–	–	–
CCC(C(=O)Nc1ccc(C(C)=O)cc1)n1c(C)c2cnn(-c3ccccc3)c(=O)c2c1C (stereo not given)	·	–	–	·
C/C(=N\O)c1ccc2c3c([nH]c2c1)CCCC3	65.2	–	–	19.9
Cc1cccc(C)c1NC(=O)C1CCCN(S(=O)(=O)c2c(C)noc2/C=C/N(C)C)C1 (stereo not given)	·	–	–	·
CCOc1cc(/C=C\[N+](=O)[O-])ccc1OCC(=O)N1CCOCC1	–	10µM	8.9µM	–
C=CCNc1oc(-c2ccc(OC)cc2)nc1C#N	43	–	–	78
Cc1ccc(S(=O)(=O)c2nnn3c2nc(NCc2ccc4c(c2)OCO4)c2sccc23)cc1C	·	–	–	·
NC(=O)c1ccccc1OCCOc1ccc(Br)cc1	17	–	–	57
Cc1nc(-c2ccc3c(c2)CCC(=O)N3)cs1	29	–	–	65
CN(C)c1ccc(S(=O)(=O)NCC(=O)OCC(=O)NC(=O)C2CCCCC2)cc1[N+](=O)[O-]	·	–	–	·
C(=N\NC1=NCCCCC1)/c1c[nH]c2ccccc12	20.9	–	–	–
O=C(NCc1cccs1)c1nn(-c2ccccc2)nc1CO	·	–	–	·
CCc1nnc(NS(=O)(=O)c2ccc(NC(=O)CCC(=O)O)cc2)s1	–	–	–	–
O=C(Nc1ccccn1)c1ccc(Br)c(S(=O)(=O)N2CCCC2)c1	33.9	–	–	50.3
CCCCOC(=O)N/N=C/C=C/c1ccccc1	21	–	–	13
Cc1cc(/C=C(\C#N)c2nc3ccccc3[nH]2)c(C)n1C	23	–	–	67
Cc1ccccc1C(=O)c1cccn1CC(=O)NCc1ccc2c(c1)OCO2	23	–	–	–
O=C(O)c1cccc(-c2nnn(Cc3ccccc3)n2)c1	69.6	–	–	63.2
SMILES	CHX counter	Sm TGR block	FMDV inh	Shiga toxin inh
Cc1ccc(-n2c(O)c(/C=N/c3ncn[nH]3)c3ccccc3c2=O)cc1	–	–	–	–
O=C1N/C(=C\c2ccccc2)c2ccccc21	27.4	–	–	56.6
N#CC(=C1CCCC1)c1nc(-c2ccccc2)cs1	54.3	?	–	103.4
CN(C)c1ccc(-c2noc(C3CCN(S(=O)(=O)c4ccc(C(=O)O)cc4)CC3)n2)cc1	·	·	–	·
Oc1ccc(/C=N/Nc2ccc(Cl)nn2)cc1O	39	?	–	–
Cc1ccc(NC(=O)C2CCCN(S(=O)(=O)c3ccc4c(c3)oc(=O)n4C)C2)cc1Cl (stereo not given)	·	–	?	·
O=C(N/N=C\c1ccc(Cl)cc1)c1sccc1-n1cccc1	33	–	–	70
Cc1occc1-c1nnc(SCC(=O)Nc2ccccc2)n1CCc1ccccc1	–	–	–	–
Cc1cccc(C(=O)NNC(=O)C23CC4CC(CC(C4)C2)C3)c1O	14	–	–	–
Cc1ccc2c(Cl)c(C(=O)NCCCN3CCOCC3)sc2c1	·	·	–	·
